Most compounds without a hit are left out; they make up all but 10% or so of the library.
HCT116 bCat-KO = primary screen for growth suppressors in beta-catenin knockout HCT116 cells (colon tumor, human). HCT116 beta-catenin knockout viability, CellTiter-Glo, 60 h; active compounds read low. viability, % at 10 µM. 140,000 compounds, 1.5% hits. AID 818, 2007;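 active = viability at or under a set limit, the compound median less 4 SD, cut at about 6% in these data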;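 note: 0% = Hyamine 1622 control at 20 µM and 100% = untreated cell control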
Insulin prom inh = inhibitors of insulin promoter-driven GFP, primary screen, imaging, TRM-6 cells (human fetal islet line), eGFP reporter, cell count; reporter expression induced with tamoxifen; inhibition, % at 2 µM; 130,000 compounds, 0.9% hits; AID 1273, 2008;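 active = inhibition above the mean plus 3 SD, with well images judged a real hit on visual review, cut at about 60% in these data, passing the limit was not always enough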
L major viab = Leishmania major promastigote growth inhibition, primary screen; 200,000 compounds, 9% hits; AID 1063, 2008; inhibition, % at 10 µM; Leishmania major promastigotes, resazurin fluorescence viability; in the data active = inhibition above about 50%;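 note: promastigotes grown with compound for 44 hours at 28 °C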
ROMK primary = ROMK potassium channel modulators, primary screen, cell-based, thallium flux, MLSMR library; Tet-inducible ROMK, thallium flux fluorescence; actives lie on both sides; 130,000 compounds, 2% hits; B-score at 10 µM;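 active = signal ratio slope over the read window, or its plate-corrected B-score, at least 3 SD from the plate mean, either direction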;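 note: B-score of the F/F0 ratio slope over 7 to 12 s after thallium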
p97 ATPase inh = inhibitors of human p97 ATPase, primary screen, biochemical; 220,000 compounds, 0.42% hits; inhibition, % at 8 µM; AID 1481, 2009; recombinant p97 ATPase, Kinase-Glo ATP luminescence, 3 h; in the data active = inhibition above about 15%;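 note: 0% = DMSO vehicle and 100% = wells lacking enzyme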
Target sequence (P55072 whole entry, looked up): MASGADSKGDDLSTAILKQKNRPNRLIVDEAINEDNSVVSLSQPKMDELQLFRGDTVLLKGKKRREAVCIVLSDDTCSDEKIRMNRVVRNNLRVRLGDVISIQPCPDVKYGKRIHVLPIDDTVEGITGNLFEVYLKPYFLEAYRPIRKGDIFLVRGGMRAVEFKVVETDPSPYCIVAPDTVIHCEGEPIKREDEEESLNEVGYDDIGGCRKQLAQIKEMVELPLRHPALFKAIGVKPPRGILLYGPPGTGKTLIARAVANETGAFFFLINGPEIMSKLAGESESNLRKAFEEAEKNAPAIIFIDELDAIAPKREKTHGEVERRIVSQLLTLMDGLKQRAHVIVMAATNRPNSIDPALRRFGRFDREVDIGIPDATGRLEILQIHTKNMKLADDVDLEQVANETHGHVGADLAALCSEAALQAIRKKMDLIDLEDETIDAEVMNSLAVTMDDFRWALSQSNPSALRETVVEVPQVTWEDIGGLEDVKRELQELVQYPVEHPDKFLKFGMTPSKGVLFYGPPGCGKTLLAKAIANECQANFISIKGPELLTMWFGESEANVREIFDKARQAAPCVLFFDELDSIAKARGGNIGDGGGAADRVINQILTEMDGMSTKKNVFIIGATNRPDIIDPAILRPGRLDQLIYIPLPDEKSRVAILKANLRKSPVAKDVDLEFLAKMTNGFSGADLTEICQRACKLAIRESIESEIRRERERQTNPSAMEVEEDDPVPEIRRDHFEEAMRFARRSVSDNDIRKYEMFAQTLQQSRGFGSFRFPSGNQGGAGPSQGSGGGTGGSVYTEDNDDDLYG
PTEN del growth = growth suppression of PTEN-null HCT116, primary screen, cell-based, CellTiter-Glo; viability, % at 10 µM; AID 827, 2007; 140,000 compounds, 1.2% hits; HCT116 PTEN-null viability, 60 h; active compounds read low;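 active = viability at or below a set limit, 4 SD under the median of all tested compounds, cut at about 3.7% in these data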;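 note: PTEN knockout HCT116 line with beta catenin targeted HCT116 as companion control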
Starred values were filed as active, the others as inactive; nt = no result shown.

SMILES | HCT116 bCat-KO | Insulin prom inh | L major viab | ROMK primary | p97 ATPase inh | PTEN del growth
COc1ccccc1NCC(O)Cn1c2ccccc2c2ccccc21 (stereo unspecified) | 24 | 37 | 44 | 0.097 | -3 | 11
O=c1c2oc3nc4c(cc3c2ncn1CCCc1ccccc1)CCCC4 | nt | nt | nt | nt | 2 | nt
CC12CN(C(=O)c3ccccc3Br)CC(C)(CN(C(=O)c3ccccc3Br)C1)C2=O | nt | nt | nt | nt | -3 | nt
CC(C)(CO)NC(=S)NCc1ccco1 | nt | nt | nt | nt | -6 | nt
CCOC(=O)C(C)(C)Sc1nc2c(cnn2-c2ccc(C)cc2)c(=O)[nH]1 | 97 | 100* | 8 | nt | -5 | 102
CCc1nnc(NS(=O)(=O)c2ccc(N/C=C\C(=O)c3ccc4ccccc4c3)cc2)s1 | 90 | -11 | 54* | 0.39 | 7 | 85
O=C(NNc1nc(-c2ccccc2)c2cc(Br)ccc2n1)c1ccc(S(=O)(=O)N2CCCCC2)cc1 | 76 | 12 | 2 | -0.044 | 1 | 73
COC(=O)C1=CN(C(C)C)C=C(C(=O)OC)C1c1cccc(OC)c1 | 80 | -85 | 15 | nt | 0 | 69
CCn1c(C)nc2cc(C(=O)NNC(=S)NC(=O)c3ccc(OC)cc3)ccc21 | nt | nt | 94* | 1.4 | 1 | nt
CCOC(=O)C1(Cc2ccccc2Cl)CCN(C(=O)CCn2ccnc2C)CC1 | nt | -57 | 100* | 0.016 | -11 | nt
CCN1C(=O)C(CC(=O)Nc2ccc(OC)cc2)N(CCc2ccc(F)cc2)C1=S (stereo unspecified) | nt | nt | 40 | -0.52 | 2 | nt
CCCC(C)c1nnc(NC(=O)c2cc(C(=O)OC)cc([N+](=O)[O-])c2)s1 (stereo unspecified) | 90 | 7 | 97* | nt | 1 | 91
Cc1onc(-c2c(Cl)cccc2Cl)c1C(=O)Nc1nc(C(C)(C)C)cs1 | nt | nt | nt | -0.74 | -3 | nt
Cc1ccc(NC(=O)N(C2CCCCC2)C(C)c2cccnc2)cc1C (stereo unspecified) | 71 | nt | 83* | nt | -6 | 70
O=[N+]([O-])c1ccc(N/N=C/c2sc(N3CCOCC3)nc2-c2ccccc2)c(S(=O)(=O)Nc2ccc(Cl)cc2)c1 | nt | -488 | 66* | -0.1 | -3 | nt
Cc1[nH]c2ccccc2c1C(c1ccncc1)N1CCN(c2ccc(F)cc2)CC1 (stereo unspecified) | 77 | -24 | 99* | nt | -3 | 80
CCN(CC(=O)Nc1ccc(C(=O)Nc2ccc(OC)cc2)cc1)Cc1nc2ccccc2c(=O)[nH]1 | nt | nt | nt | nt | 6 | nt
CCN(CC)c1ccc2c(c1)CCCN2 | 13 | nt | 32 | nt | 1 | 8
CN(C)CCCN(C(=O)c1ccc2c(c1)CCCC2)c1nc2ccc(F)cc2s1 | 8 | -23 | 74* | nt | 2 | 2.7*
Cc1cc(-c2ccccc2)nc(Cl)c1C#N | 86 | 0 | 70* | -1.1 | -2 | 86
COc1ccc(Br)cc1C(=O)Nc1ccccc1N1CCN(C(=O)c2ccccc2)CC1 | nt | nt | 55* | 0.54 | 1 | nt
O=C(O)c1ccc(CNCc2ccc(F)cc2)cc1 | nt | nt | -5 | -0.22 | 6 | nt
Clc1ccc(CN=C(Nc2ccccc2)NC2CCCCC2)cc1 | nt | nt | 95* | nt | -1 | nt
CCOC(=O)C1CCCN(Cc2nc(CC3CC3)no2)C1 (stereo unspecified) | nt | nt | nt | 0.092 | -3 | nt
O=C(NC(=S)NNC(=O)c1cnccn1)c1ccc(Cl)cc1 | nt | nt | nt | 1.2 | -5 | nt
SMILES | HCT116 bCat-KO | Insulin prom inh | L major viab | ROMK primary | p97 ATPase inh | PTEN del growth
COc1ccc(N2CCN(C(=O)CSc3ccccc3N)CC2)cc1 | 83 | 59 | 63* | -0.26 | 4 | 82
CC(=O)N/N=C/c1cc(C(C)C)cc(/C=N/NC(C)=O)c1O | nt | -27 | -8 | -3.3* | 6 | nt
CC(=O)c1c(C)oc(C)c1CSCc1ccc(C(=O)O)o1 | 103 | nt | -3 | nt | 5 | 106
O=C(Nc1ccc(O)cc1)/C(=C\c1cccs1)NC(=O)c1ccccc1 | 96 | 9 | -4 | nt | 1 | 95
COc1cc(CN2CCNC(=O)C2CC(=O)O)cc(OC)c1 (stereo unspecified) | nt | 26 | -3 | 0.3 | -2 | nt
COCCNC(=O)/C(C#N)=C/c1ccc(OCc2ccccc2)cc1 | nt | -43 | 24 | nt | 0 | nt
CN(C)CCCNC(=O)c1ccc(-c2ccccc2)cc1 | 98 | nt | 86* | -1.6 | -1 | 99
COc1ccc(N2C(=O)C3NN=C(C(=O)OCc4ccccc4)C3C2=O)cc1 (stereo unspecified) | nt | nt | -6 | 0.48 | 5 | nt
